Measured values: the supplement of paper PMC9262897, “Low-cost anti-mycobacterial drug discovery using engineered E. coli” (Nature Communications, 2022)
Structures can show the parent of a compound that is named as a salt. ± gives the standard deviation of the averaged measurements.

What follows are compounds tested on E. coli TESEC Mtb DapB (assay: growth (OD600 after 10 h); higher = more growth (less inhibition)). Settings: arabinose induction (level): Low; compound 0.1 mM; raw OD600 reference: median of DMSO wells 0.227, cell-free background 0.041.
Experimental: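 TESEC E. coli strains in which the native enzyme is deleted and replaced by arabinose-inducible Mtb Asd, DapB, CysH or TrpD, each grown in its selective medium. Strains were screened against the Prestwick library at 0.1 mM and 1% DMSO in 384-well format at low and high arabinose induction. Growth is read as OD600 after 10 h in triplicate.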

Row | SMILES | growth
1 | COc1ncnc(NS(=O)(=O)c2ccc(N)cc2)c1OC [Sulfadoxine] | 0.237 ± 0.0097
2 | c1ccc(C2CN3CCSC3=N2)cc1 (stereo not given) [Tetramisole hydrochloride] | 0.252 ± 0.035
3 | CCCC1O[C@@H]2C[C@H]3[C@@H]4CCC5=CC(=O)C=C[C@]5(C)[C@H]4[C@@H](O)C[C@]3(C)[C@]2(C(=O)CO)O1 (stereo not given in full) [Budesonide] | 0.231 ± 0.0093
4 | COc1cc2ncnc(Nc3ccc(F)c(Cl)c3)c2cc1OCCCN1CCOCC1 [Gefitinib] | 0.246 ± 0.0095
5 | C[C@H]1C[C@@H]2[C@H]([C@@H](O)C[C@@]3(C)[C@H]2CC[C@]3(O)C(=O)CO)[C@@]2(C)C=CC(=O)C=C12 [Methylprednisolone, 6-alpha] | 0.213 ± 0.023
6 | C[C@@H](O)[C@H]1C(=O)N2C(C(=O)O)=C(SCCNC=N)C[C@H]12 [Imipenem] | 0.231 ± 0.015
7 | CC(=O)Oc1ccccc1C(=O)Nc1ncc([N+](=O)[O-])s1 [Nitazoxanide] | 0.0559 ± 0.0026
8 | CC[C@H](C)[C@H](N)C1=N[C@H](C(=O)N[C@@H](CC(C)C)C(=O)N[C@H](CCC(=O)O)C(=O)N[C@H](C(=O)N[C@H]2CCCCNC(=O)[C@H](CC(N)=O)NC(=O)[C@@H](CC(=O)O)NC(=O)[C@H](Cc3cnc[nH]3)NC(=O)[C@@H](Cc3ccccc3)NC(=O)[C@H]([C@@H](C)CC)NC(=O)[C@@H](CCCN)NC2=O)[C@@H](C)CC)CS1 [Bacitracin] | 0.243 ± 0.028
9 | c1ccc([C@H]2CN3CCSC3=N2)cc1 [Levamisole hydrochloride] | 0.214 ± 0.023
10 | CN(Cc1cnc2nc(N)nc(N)c2n1)c1ccc(C(=O)N[C@@H](CCC(=O)O)C(=O)O)cc1 (racemic) [Amethopterin (R,S)] | 0.204 ± 0.022
